# According to the supplement of paper PMC8728848:
# The entries come from a sample that favours the strongest signals as a whole.
# How the values were obtained:
# Experiment in all cases: glycan array binding signal (z-score within array); higher = stronger binding
# Settings in all cases: glycan notation: IUPAC condensed, linker removed
# Fuc(a1-2)Gal = target: Fuc(a1-2)Gal
# Procedure, shortened: (§1)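 Negative Z-scores can be read as non-binding. The Z-score is calculated within each array and then averaged across arrays of one protein sequence at different concentrations or buffers and across linkers. Arrays, 3228 in all, were curated from the Consortium for Functional Glycomics database and kept only where the protein sequence was available.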
# [1] = target: Fuc(a1-2)Gal(b1-3)GlcNAc(b1-2)Man(a1-3)[Fuc(a1-2)Gal(b1-3)GlcNAc(b1-2)Man(a1-6)]Man(b1-4)GlcNAc(b1-4)GlcNAc
# Procedure, shortened: as §1
# [2] = target: Fuc(a1-2)Gal(b1-3)GlcNAc(b1-3)[Gal(b1-4)GlcNAc(b1-6)]Gal(b1-4)Glc
# Procedure, shortened: as §1
# [3] = target: Fuc(a1-2)Gal(b1-3)[Fuc(a1-4)]GlcNAc(b1-2)Man(a1-3)[Fuc(a1-2)Gal(b1-3)[Fuc(a1-4)]GlcNAc(b1-2)Man(a1-6)]Man(b1-4)GlcNAc(b1-4)[Fuc(a1-6)]GlcNAc(b1-4)[Fuc(a1-6)]GlcNAc
# Procedure, shortened: as §1
# [4] = target: Fuc(a1-2)Gal(b1-4)GlcNAc(b1-2)[Fuc(a1-2)Gal(b1-4)GlcNAc(b1-4)]Man(a1-3)[Fuc(a1-2)Gal(b1-4)GlcNAc(b1-2)Man(a1-6)]Man(b1-4)GlcNAc(b1-4)GlcNAc
# Procedure, shortened: as §1
# [5] = target: Fuc(a1-2)Gal(b1-4)GlcNAc(b1-6)GalNAc
# Procedure, shortened: as §1
# [6] = target: Fuc(a1-2)Gal(b1-4)[Fuc(a1-3)]GlcNAc(b1-2)Man(a1-3)[Fuc(a1-2)Gal(b1-4)[Fuc(a1-3)]GlcNAc(b1-2)Man(a1-6)]Man(b1-4)GlcNAc(b1-4)[Fuc(a1-6)]GlcNAc
# Procedure, shortened: as §1
# Fuc(a1-2)Gal6S(b1-4)Glc = target: Fuc(a1-2)Gal6S(b1-4)Glc
# Procedure, shortened: as §1
# [7] = target: Fuc(a1-2)[Gal(a1-3)]Gal(b1-3)GlcNAc(b1-6)GalNAc
# Procedure, shortened: as §1
# [8] = target: Fuc(a1-2)[Gal(a1-3)]Gal(b1-4)GlcNAc(b1-3)GalNAc
# Procedure, shortened: as §1
# [9] = target: Fuc(a1-2)[Gal(a1-3)]Gal(b1-4)[Fuc(a1-3)]GlcNAc(b1-3)GalNAc
# Procedure, shortened: as §1
# [10] = target: Fuc(a1-2)[GalNAc(a1-3)]Gal
# Procedure, shortened: as §1
# [11] = target: Fuc(a1-2)[GalNAc(a1-3)]Gal(b1-3)GlcNAc
# Procedure, shortened: as §1
# [12] = target: Fuc(a1-2)[GalNAc(a1-3)]Gal(b1-4)GlcNAc
# Procedure, shortened: as §1
# [13] = target: Fuc(a1-2)[GalNAc(a1-4)]Gal(b1-4)GlcNAc
# Procedure, shortened: as §1
# [14] = target: Gal(a1-3)[Gal(a1-4)]Gal(b1-4)GlcNAc
# Procedure, shortened: as §1
# [15] = target: Gal(a1-4)Gal(b1-4)GlcNAc(b1-3)Gal(b1-4)Glc
# Procedure, shortened: as §1
# Gal(b1-3)Gal(b1-4)GlcNAc = target: Gal(b1-3)Gal(b1-4)GlcNAc
# Procedure, shortened: as §1
# [16] = target: Gal(b1-3)GalNAc(b1-4)Gal(b1-4)Glc
# Procedure, shortened: as §1
# [17] = target: Gal(b1-3)GlcNAc(b1-2)Man(a1-3)[GlcNAc(b1-4)][Gal(b1-3)GlcNAc(b1-2)Man(a1-6)]Man(b1-4)GlcNAc(b1-4)GlcNAc
# Procedure, shortened: as §1
# [18] = target: Gal(b1-3)GlcNAc(b1-2)[Gal(b1-3)GlcNAc(b1-6)]Man(a1-6)[Gal(b1-3)GlcNAc(b1-2)Man(a1-3)]Man(b1-4)GlcNAc(b1-4)GlcNAc
# Procedure, shortened: as §1
# [19] = target: Gal(b1-3)GlcNAc(b1-3)Gal(b1-4)GlcNAc(b1-2)Man(a1-3)[Gal(b1-3)GlcNAc(b1-3)Gal(b1-4)GlcNAc(b1-2)Man(a1-6)]Man(b1-4)GlcNAc(b1-4)GlcNAc
# Procedure, shortened: as §1
# [20] = target: Gal(b1-3)[Fuc(a1-4)]GlcNAc(b1-2)Man
# Procedure, shortened: as §1
# [21] = target: Gal(b1-3)[Fuc(a1-4)]GlcNAc(b1-2)Man(a1-3)[Gal(b1-3)[Fuc(a1-4)]GlcNAc(b1-2)Man(a1-6)]Man(b1-4)GlcNAc(b1-4)[Fuc(a1-6)]GlcNAc
# Procedure, shortened: as §1
# [22] = target: Gal(b1-4)GalNAc(b1-3)[Fuc(a1-2)]Gal(b1-4)GlcNAc
# Procedure, shortened: as §1
# [23] = target: Gal(b1-4)GlcNAc(b1-2)Man(a1-3)[Man(a1-6)]Man(b1-4)GlcNAc(b1-4)GlcNAc
# Procedure, shortened: as §1
# [24] = target: Gal(b1-4)GlcNAc(b1-2)[Gal(b1-4)GlcNAc(b1-6)]Man(a1-6)[GlcNAc(b1-4)][Gal(b1-4)GlcNAc(b1-2)Man(a1-3)]Man(b1-4)GlcNAc(b1-4)GlcNAc
# Procedure, shortened: as §1
# [25] = target: Gal(b1-4)GlcNAc(b1-3)Gal(b1-3)GalNAc
# Procedure, shortened: as §1
# [26] = target: Gal(b1-4)GlcNAc(b1-3)Gal(b1-4)GlcNAc(b1-2)Man(a1-3)[Gal(b1-4)GlcNAc(b1-3)Gal(b1-4)GlcNAc(b1-2)Man(a1-6)]Man(b1-4)GlcNAc(b1-4)GlcNAc
# Procedure, shortened: as §1
# [27] = target: Gal(b1-4)GlcNAc(b1-3)Gal(b1-4)GlcNAc(b1-3)Gal(b1-4)GlcNAc(b1-3)Gal(b1-4)GlcNAc(b1-3)Gal(b1-4)GlcNAc(b1-2)[Gal(b1-4)GlcNAc(b1-3)Gal(b1-4)GlcNAc(b1-3)Gal(b1-4)GlcNAc(b1-3)Gal(b1-4)GlcNAc(b1-3)Gal(b1-4)GlcNAc(b1-6)]Man(a1-6)[Gal(b1-4)GlcNAc(b1-3)Gal(b1-4)GlcNAc(b1-3)Gal(b1-4)GlcNAc(b1-3)Gal(b1-4)GlcNAc(b1-3)Gal(b1-4)GlcNAc(b1-2)Man(a1-3)]Man(b1-4)GlcNAc(b1-4)[Fuc(a1-6)]GlcNAc
# Procedure, shortened: as §1
# [28] = target: Gal(b1-4)GlcNAc(b1-3)[Gal(b1-4)GlcNAc(b1-6)]Gal(b1-4)GlcNAc
# Procedure, shortened: as §1
# Gal3S(b1-4)Glc = target: Gal3S(b1-4)Glc
# Procedure, shortened: as §1
# Gal6S(b1-3)GlcNAc = target: Gal6S(b1-3)GlcNAc
# Procedure, shortened: as §1
# [29] = target: GalNAc(a1-3)GalNAc(b1-3)Gal(a1-4)Gal(b1-4)Glc
# Procedure, shortened: as §1
# GalNAc(b1-3)GalNAc = target: GalNAc(b1-3)GalNAc
# Procedure, shortened: as §1
# [30] = target: GalNAc(b1-4)GlcNAc(b1-2)Man(a1-3)[GalNAc(b1-4)GlcNAc(b1-2)Man(a1-6)]Man(b1-4)GlcNAc(b1-4)GlcNAc
# Procedure, shortened: as §1
# Glc(a1-6)Glc(a1-6)Glc = target: Glc(a1-6)Glc(a1-6)Glc
# Procedure, shortened: as §1
# Glc(b1-6)Glc = target: Glc(b1-6)Glc
# Procedure, shortened: as §1
# [31] = target: GlcNAc(a1-4)Gal(b1-4)GlcNAc(b1-3)Gal(b1-4)[Fuc(a1-3)]GlcNAc(b1-3)Gal(b1-4)[Fuc(a1-3)]GlcNAc
# Procedure, shortened: as §1
# [32] = target: GlcNAc(b1-3)Gal(b1-4)GlcNAc(b1-2)Man(a1-3)[GlcNAc(b1-3)Gal(b1-4)GlcNAc(b1-2)Man(a1-6)]Man(b1-4)GlcNAc(b1-4)[Fuc(a1-6)]GlcNAc
# Procedure, shortened: as §1
# [33] = target: GlcNAc(b1-3)Gal(b1-4)GlcNAc(b1-3)Gal(b1-4)GlcNAc(b1-2)[GlcNAc(b1-3)Gal(b1-4)GlcNAc(b1-3)Gal(b1-4)GlcNAc(b1-6)]Man(a1-6)[GlcNAc(b1-3)Gal(b1-4)GlcNAc(b1-3)Gal(b1-4)GlcNAc(b1-2)Man(a1-3)]Man(b1-4)GlcNAc(b1-4)[Fuc(a1-6)]GlcNAc
# Procedure, shortened: as §1
# Man(a1-2)Man(a1-3)Man = target: Man(a1-2)Man(a1-3)Man
# Procedure, shortened: as §1
# [34] = target: Man(a1-3)[Man(a1-6)]Man(a1-6)[Man(a1-2)Man(a1-3)]Man(b1-4)GlcNAc(b1-4)GlcNAc
# Procedure, shortened: as §1
# Man(b1-4)GlcNAc = target: Man(b1-4)GlcNAc
# Procedure, shortened: as §1
# [35] = target: Neu5Ac(a2-3)Gal(b1-3)GalNAc6S
# Procedure, shortened: as §1
# [36] = target: Neu5Ac(a2-3)Gal(b1-4)GlcNAc(b1-2)Man(a1-3)[Neu5Ac(a2-3)Gal(b1-4)GlcNAc(b1-2)Man(a1-6)]Man(b1-4)GlcNAc(b1-4)GlcNAc
# Procedure, shortened: as §1
# [37] = target: Neu5Ac(a2-6)Gal(b1-4)GlcNAc(b1-3)Gal(b1-4)GlcNAc(b1-3)Gal(b1-4)GlcNAc(b1-2)Man(a1-3)[Neu5Ac(a2-6)Gal(b1-4)GlcNAc(b1-3)Gal(b1-4)GlcNAc(b1-3)Gal(b1-4)GlcNAc(b1-2)Man(a1-6)]GalNAc
# Procedure, shortened: as §1
# [38] = target: Neu5Ac(a2-6)Gal(b1-4)GlcNAc(b1-3)Gal(b1-4)GlcNAc(b1-6)[Gal(b1-3)]GalNAc
# Procedure, shortened: as §1
# [39] = target: Neu5Ac(a2-8)Neu5Ac(a2-3)Gal(b1-4)GlcNAc
# Procedure, shortened: as §1
# [40] = target: Neu5Ac(a2-8)Neu5Gc(a2-3)Gal(b1-4)GlcNAc
# Procedure, shortened: as §1
binder,measurement,setting,value
PX14343I-pdi-501-30-501 (Parabacteroides distasonis) (protein) SDQYSTETFWKTKEHASAGIMGCYNALKLWRSLHTMEFDMLTANAMPYNEANGTQAIGKGEHLSTTALIGSLWKNCYVGIGRTNTFIANVGGVDMDESEKAKMVGEAKFLRAFYYLSLVDKFGGVPLIIDAPNADEQAELPRNSKEEVVNQIVKDLEEAAAVLPDTYASSDLGRATKGAALALKARTLLYNSRWAEAAQAAKQVMESGVYQLFNDYRHFFSEDNKYNCEVIFDIEAKLPEYPTDYDQNIWRLNRPAPLKELVDTYLCVDGKTIEESPLYDPTRPYENRDPRLLKSIVCIGYPYLGKTITKEDVATTGFGVKKYTSYEDDVTIPLVERSAFNFILIRYAEVLLTYAEAQNEASGPDQSVYDAINQLRRRPDINMPEVPKGLTKDQMREVIRRERRIELTFEGLYYSDILRWKTAEKENNGMMHNYEGIEVVKRSFNPKRDYLWPIPYNQTVLNPNLEQNPNWD,glycan array binding signal (z-score),Fuc(a1-2)Gal,-0.249
same,glycan array binding signal (z-score),[1],1.95
same,glycan array binding signal (z-score),[2],-0.005
same,glycan array binding signal (z-score),[3],-1.15
same,glycan array binding signal (z-score),[4],1.69
same,glycan array binding signal (z-score),[5],-1.54
same,glycan array binding signal (z-score),[6],2.6
same,glycan array binding signal (z-score),Fuc(a1-2)Gal6S(b1-4)Glc,0.082
same,glycan array binding signal (z-score),[7],-0.008
same,glycan array binding signal (z-score),[8],0.362
same,glycan array binding signal (z-score),[9],-0.205
same,glycan array binding signal (z-score),[10],-0.237
same,glycan array binding signal (z-score),[11],0.35
same,glycan array binding signal (z-score),[12],-0.707
same,glycan array binding signal (z-score),[13],-0.33
same,glycan array binding signal (z-score),[14],2.67
same,glycan array binding signal (z-score),[15],-0.408
same,glycan array binding signal (z-score),Gal(b1-3)Gal(b1-4)GlcNAc,-0.375
same,glycan array binding signal (z-score),[16],-0.713
same,glycan array binding signal (z-score),[17],0.623
same,glycan array binding signal (z-score),[18],1.55
same,glycan array binding signal (z-score),[19],0.741
same,glycan array binding signal (z-score),[20],0.532
same,glycan array binding signal (z-score),[21],1.6
same,glycan array binding signal (z-score),[22],-0.377
same,glycan array binding signal (z-score),[23],-0.562
same,glycan array binding signal (z-score),[24],-0.439
same,glycan array binding signal (z-score),[25],-0.11
same,glycan array binding signal (z-score),[26],1.61
same,glycan array binding signal (z-score),[27],1.86
same,glycan array binding signal (z-score),[28],-0.2
same,glycan array binding signal (z-score),Gal3S(b1-4)Glc,0.301
same,glycan array binding signal (z-score),Gal6S(b1-3)GlcNAc,0.19
same,glycan array binding signal (z-score),[29],0.12
same,glycan array binding signal (z-score),GalNAc(b1-3)GalNAc,1.96
same,glycan array binding signal (z-score),[30],-0.398
same,glycan array binding signal (z-score),Glc(a1-6)Glc(a1-6)Glc,0.049
same,glycan array binding signal (z-score),Glc(b1-6)Glc,-0.768
same,glycan array binding signal (z-score),[31],1.69
same,glycan array binding signal (z-score),[32],4.66
same,glycan array binding signal (z-score),[33],1.77
same,glycan array binding signal (z-score),Man(a1-2)Man(a1-3)Man,0.611
same,glycan array binding signal (z-score),[34],0.28
same,glycan array binding signal (z-score),Man(b1-4)GlcNAc,-0.706
same,glycan array binding signal (z-score),[35],-0.135
same,glycan array binding signal (z-score),[36],-0.301
same,glycan array binding signal (z-score),[37],2.21
same,glycan array binding signal (z-score),[38],0.989
same,glycan array binding signal (z-score),[39],-0.464
same,glycan array binding signal (z-score),[40],18.3
